Bioassay records from PubChem.
Anthrax LF inh2 – anthrax lethal factor protease inhibition; multiplex microsphere protease cleavage assay, LF; inhibition, % at 10 µM; 360,000 tested, 0.12% active; AID 588501; in the data active = inhibition above about 30%; inconclusive = no clear call, values can overlap the other calls; note: plate controls were buffer without enzyme for full effect and enzyme alone for no effect
GDH-TPI counter-1 – GDH-TPI coupled enzyme inhibition counter-screen. GDH-TPI coupled enzyme counterscreen, NADH absorbance. inhibition, % at 4.8 µM. 360,000 tested, 1.2% active. AID 588335; in the data active = inhibition above about 30%;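 note: 0% = DMSO wells and 100% = wells lacking the enzyme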
BoNT-F LC inh – BoNT F light chain protease inhibition | Multiplex microsphere protease cleavage assay, flow cytometry | inhibition, % at 10 µM | 360,000 tested, 0.22% active | AID 588497; in the data active = inhibition above about 35%, passing the limit was not always enough; inconclusive = no clear call, values can overlap the other calls; note: plate controls were buffer without enzyme for full effect and enzyme alone for no effect
Autofluor counter – flagged as autofluorescent in microsphere protease counterscreen; compound autofluorescence counterscreen, microsphere flow cytometry; stronger effect = higher value; fluorescence intensity (concentration not given with the values); 360,000 tested, 3.1% active; in the data active = fluorescence intensity above about 16000; inconclusive = no clear call, values can overlap the other calls
BoNT-A LC inh2 – blocks Botulinum neurotoxin A light chain protease. inhibition, % at 10 µM. multiplex microsphere protease substrate cleavage, flow cytometry. 360,000 tested, 0.17% active; in the data active = inhibition above about 30%; inconclusive = no clear call, values can overlap the other calls; note: plate controls were buffer without enzyme for full effect and enzyme alone for no effect
FBA Mtb inh – Mtb fructose-bisphosphate aldolase inhibition; P9WQA3; purified M. tuberculosis FBA, fluorescence read-out; inhibition, % at 1 µM; 360,000 tested, 2.3% active;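 note: 0% = vehicle and 100% = reference inhibitor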
Target sequence (P9WQA3 whole entry, looked up): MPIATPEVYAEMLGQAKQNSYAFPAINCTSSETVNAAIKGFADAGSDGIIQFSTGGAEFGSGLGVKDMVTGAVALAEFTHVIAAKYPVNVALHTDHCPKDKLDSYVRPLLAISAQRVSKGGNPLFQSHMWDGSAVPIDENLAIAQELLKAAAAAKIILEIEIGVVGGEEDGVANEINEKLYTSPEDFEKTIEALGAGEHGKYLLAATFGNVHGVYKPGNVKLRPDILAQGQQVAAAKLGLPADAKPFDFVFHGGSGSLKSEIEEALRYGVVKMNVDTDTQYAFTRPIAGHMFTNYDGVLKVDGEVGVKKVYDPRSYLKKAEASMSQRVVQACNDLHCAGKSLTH
Mtb FBA inh conf – confirmation of M. tuberculosis fructose-bisphosphate aldolase inhibitors. shares compounds with FBA Mtb inh. purified M. tuberculosis FBA, fluorescence read-out. inhibition, % at 1 µM. 5,600 tested, 78% active. AID 651616;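 note: 0% = vehicle wells and 100% = reference inhibitor wells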
GDH-TPI counter-2 – counter-screen for M. tuberculosis FBA inhibitors: GDH-TPI coupled enzyme inhibition | shares compounds with FBA Mtb inh | GDH-TPI coupled enzyme counterscreen, fluorescence | inhibition, % at 1 µM | 5,600 tested, 81% active | AID 652141; in the data active = inhibition above about 10%
* hit, by the source's call; u = inconclusive; x = not tested or not shown; + = active, no number. Most compounds without a hit are left out; they make up all but 6.6% or so of the library. Cut-off read from the data, not from the text of the source, unless noted: active = inhibition above about 27%; inactive = the rest.

SMILES	Anthrax LF inh2	GDH-TPI counter-1	BoNT-F LC inh	Autofluor counter	BoNT-A LC inh2	FBA Mtb inh	Mtb FBA inh conf	GDH-TPI counter-2
CCCOc1ccc(-c2c(C(=O)N/N=C(\C)c3cccs3)nnn2-c2nonc2N)cc1	-1.5	11.8	0.4	4438	-0.3	-1.1	x	x
CC(C)CCNC(=O)[C@@H](Cc1ccccc1)NC(=O)CC[C@H]1O[C@@H](n2ccc(=O)[nH]c2=O)[C@H](O)[C@@H]1O	1.1	x	7.4	4181	1.1	1.2	x	x
COc1ccc(CNC(=O)CN(C)S(=O)(=O)c2ccccc2)cc1	-6.5	2.8	-1.4	4634	-0.2	-3.2	x	x
CCCn1c(=O)c2sccc2n2c(CCCC(=O)NC3CCN(Cc4ccccc4)CC3)nnc12	-2.5	1.3	7.0	4350	0.0	5.2	x	x
O=C(C=Cc1ccccc1Cl)c1ccccc1	-6.7	5.3	-5.7	3654	0.1	2.9	x	x
COCCNC(=O)/C(C#N)=C/c1c(N2CCN(c3cccc(Cl)c3)CC2)nc2c(C)cccn2c1=O	-8.8	-0.6	1.0	3835	1.8	69.1*	165.2*	124.0*
COc1ccc(S(=O)(=O)N(C)C[C@H]2OCc3cn(nn3)CCCC(=O)N([C@@H](C)CO)C[C@@H]2C)cc1	15.2	x	-2.3	4305	-0.5	1.9	x	x
Cn1c2ccccc2c2cc(C(=O)N3CCN(CCO)CC3)sc21	-13.0	17.8	-1.6	u	-1.8	29.0*	121.6*	90.1*
Cc1ccc(S(=O)(=O)c2n[nH]n3c2nc(=O)c2ccccc23)cc1	0.5	7.0	-16.6	3929	0.6	9.8	x	x
Clc1ccc2nc(-c3ccc4c(c3)OCO4)cn2c1	4.2	29.3	0.4	4641	-0.1	45.2*	+	+
COc1ccc(C(=O)/C=C/Nc2ccc([N+](=O)[O-])cc2C)c(OC)c1	10.0	0.0	6.0	10934	11.5	-7.3	x	x
Cc1cc(SCC(=O)c2cccs2)nc2ccccc12	2.8	8.1	22.9	2825	6.9	0.0	x	x
Nc1nc2n(n1)C(c1cccs1)CC(c1ccccc1)N2 (centres undefined)	-2.5	16.1	-41.8	3699	1.9	69.0*	100.5*	80.8*
Cc1cc(=O)oc2c(C)c(OCC(=O)N3CCC(C(=O)O)(c4ccccc4)CC3)ccc12	10.7	12.8	-4.0	3838	0.3	35.1*	8.2	-3.3
COc1cc2sc3cc(NCc4ccc(C)o4)ccc3c(=O)c2cc1OC	-2.2	19.8	0.3	3910	-0.1	32.8*	131.3*	125.8*
O=C(O)CCCCCCCCCCCc1ccccc1	-3.1	-2.0	-6.7	5323	-0.8	-1.2	x	x
COc1ccc(-n2c(-c3ccco3)nc3ccccc3c2=O)cc1	-7.1	7.6	3.7	3736	0.2	-0.7	x	x
CCOC(=O)[C@]12CCC=C1N(Cc1ccccc1)C(=O)[C@H](CC(=O)NCC13CC4CC(CC(C4)C1)C3)C2	3.6	x	-5.9	5959	-0.7	x	x	x
O=C(COc1cc2oc(=O)c3c(c2cc1Cl)CCCC3)N1C[C@H]2C[C@@H](C1)c1cccc(=O)n1C2	-4.0	20.6	-4.6	5816	-0.6	35.1*	121.8*	87.4*
Cc1ccc(C(=O)NC(=S)NCC2CCCO2)cc1[N+](=O)[O-] (centres undefined)	-11.1	0.9	-5.1	3307	0.5	1.4	x	x
COc1ccccc1-c1nnc(Nc2nc3c(OC)cccc3s2)o1	-3.5	42.9*	-7.1	4052	0.4	33.2*	39.9*	41.4*
COC(=O)c1ccc(CNC(=O)COC(=O)/C=C/c2cccc(OC)c2)cc1	-0.4	8.8	-0.9	3008	0.1	27.5*	167.7*	156.6*
CC(C)(C)C(=O)Nc1sc2c(c1C#N)CCN(Cc1ccccc1)C2	2.6	3.9	-4.8	6175	0.4	8.7	x	x
COC(=O)c1cc2nc(-c3ccccc3)cc(C)n2n1	5.9	-1.9	u	3972	3.0	10.3	x	x
Cc1ccc(-c2cc(C(=O)NCCCN3CCOCC3)c3ccccc3n2)cc1C	0.0	7.0	0.3	5818	-0.6	66.3*	70.2*	70.1*
N#Cc1cnn2c(-c3ccccc3)ccnc12	-6.7	5.8	-1.1	3048	0.4	66.0*	+	+
Cc1cccc2c1-c1sc(C(=O)N3CCc4ccccc4C3)cc1CO2	-2.9	-1.4	3.0	5903	-0.3	41.1*	59.1*	40.9*
CCC(CC)NC(=O)CCCSc1nc2ccccc2[nH]1	-7.6	8.9	-19.0	4972	-2.5	4.7	x	x
